In PubChem BioAssay (NCATS):
Records with an inconclusive call do not appear. The list shows a part of the results. Calls of active or inactive are those of the source. Unless noted, calls follow the shape of the dose curve; as a rule, active = well fitted curve in the direction sought with a large enough effect; inconclusive = small, poorly fitted or top-dose-only effect, or another doubt; inactive = no such curve, though single readings can be large; an effect the other way counts as inactive or inconclusive.

Key:
[1] = qHTS for differential inhibitors of proliferation of Plasmodium falciparum line D10 (AID 1877);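 also: parasites grown with compound for 72 h before DNA staining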; also: potency is read from the fitted curve at half-maximal effect
[2] = qHTS for differential inhibitors of proliferation of Plasmodium falciparum line Dd2 (AID 1882); conditions: Potency: Plasmodium falciparum Dd2 proliferation inhibition; also: nearly all actives have a fitted effect of over 65% in size; also: potency is read from the fitted curve at half-maximal effect
Method in brief: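 SYBR Green I DNA fluorescence read-out, ex 485/em 535 nm. Signals were normalized to 0.29 uM artemisinin and DMSO wells, then corrected using vehicle-only plates flanking each stack. Parasite growth ran 72 h in erythrocytes before lysis.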

[3] = qHTS for differential inhibitors of proliferation of Plasmodium falciparum line W2 (AID 1883); conditions: Potency: Plasmodium falciparum W2 proliferation inhibition;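 also: parasites grown with compound for 72 h before lysis and staining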; also: potency is read from the fitted curve at half-maximal effect
[4] = qHTS for differential inhibitors of proliferation of Plasmodium falciparum line HB3 (AID 1886); conditions: Potency: Plasmodium falciparum HB3 proliferation inhibition;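 also: parasites grown with compound for 72 h before SYBR Green readout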; also: potency is read from the fitted curve at half-maximal effect
[5] = qHTS Assay for Modulators of Human Peripheral Myelin Protein 22 (PMP22) Expression/Activity (AID 1967; active = well fitted curve in the direction sought with a large enough effect in the signal ratio; the % refers to the signal ratio)
Method in brief: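 Readout is the corrected green/red luminescence ratio after 24 h compound exposure, normalised to untreated cells (0%). Engineered MSC80 mouse Schwann cells express green luciferase from the mouse Pmp22 promoter and red luciferase from EF-alpha as internal control.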

[6] = molecular target: Ferritin light chain (Equus caballus) (UniProt P02791); assay: qHTS Validation Assay for Identification of Novel General Anesthetics (AID 2323); also: series mostly up to about 77 µM
Sequence of Ferritin light chain (Equus caballus) (P02791 2-175 limits assumed): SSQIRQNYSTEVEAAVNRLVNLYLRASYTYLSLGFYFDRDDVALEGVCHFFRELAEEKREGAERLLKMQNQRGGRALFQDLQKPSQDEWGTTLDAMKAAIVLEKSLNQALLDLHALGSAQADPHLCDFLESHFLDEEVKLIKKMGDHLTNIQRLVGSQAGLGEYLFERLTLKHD
Method in brief: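 Competitive displacement of the profluorescent anesthetic 1-AMA (50% saturated, PBS) from 10 uM apoferritin, 10 min, room temperature. Activity is normalized 380/535 nm fluorescence; concentration-response fitted with a four-parameter Hill equation.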

[7] = molecular target: ATP-dependent DNA helicase Q1 (Homo sapiens) (UniProt P46063); assay: qHTS Validation Assay for Inhibitors of RecQ-Like Dna Helicase 1 (RECQ1) (AID 2353)
Sequence of ATP-dependent DNA helicase Q1 (Homo sapiens) (P46063 whole entry, looked up): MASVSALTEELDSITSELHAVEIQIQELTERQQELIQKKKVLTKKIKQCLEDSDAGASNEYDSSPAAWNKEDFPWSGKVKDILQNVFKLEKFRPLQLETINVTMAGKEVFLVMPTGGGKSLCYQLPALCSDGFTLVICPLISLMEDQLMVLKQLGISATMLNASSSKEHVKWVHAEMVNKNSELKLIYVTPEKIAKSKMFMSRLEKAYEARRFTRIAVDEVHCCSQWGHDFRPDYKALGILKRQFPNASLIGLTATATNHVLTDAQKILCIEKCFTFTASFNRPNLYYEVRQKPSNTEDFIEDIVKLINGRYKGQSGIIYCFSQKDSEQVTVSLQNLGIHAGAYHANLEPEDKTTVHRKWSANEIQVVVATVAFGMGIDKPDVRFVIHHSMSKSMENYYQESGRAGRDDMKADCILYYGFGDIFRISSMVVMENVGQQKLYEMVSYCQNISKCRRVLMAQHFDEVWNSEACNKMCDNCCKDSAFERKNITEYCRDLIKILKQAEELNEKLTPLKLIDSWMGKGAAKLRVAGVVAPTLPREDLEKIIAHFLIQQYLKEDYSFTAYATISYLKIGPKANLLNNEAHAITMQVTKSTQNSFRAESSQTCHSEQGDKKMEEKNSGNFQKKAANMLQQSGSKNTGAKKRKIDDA
Method in brief: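 50 nM RECQ1T1 preincubated 15 min with compound in Tris pH 8.0 buffer with MgCl2, DTT, Tween-20 and 2.5 ug/ml poly(dI-dC); started with 200 nM TAMRA/BHQ-2 forked duplex and 2 mM ATP. Unwinding read as fluorescence (525/598 nm), two reads 2 h apart.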

[8] = molecular target: RecQ-like DNA helicase BLM (Homo sapiens) (UniProt P54132); assay: qHTS Validation Assay for Inhibitors of Bloom's syndrome helicase (BLM) (AID 2364)
Sequence of RecQ-like DNA helicase BLM (Homo sapiens) (P54132 whole entry, looked up): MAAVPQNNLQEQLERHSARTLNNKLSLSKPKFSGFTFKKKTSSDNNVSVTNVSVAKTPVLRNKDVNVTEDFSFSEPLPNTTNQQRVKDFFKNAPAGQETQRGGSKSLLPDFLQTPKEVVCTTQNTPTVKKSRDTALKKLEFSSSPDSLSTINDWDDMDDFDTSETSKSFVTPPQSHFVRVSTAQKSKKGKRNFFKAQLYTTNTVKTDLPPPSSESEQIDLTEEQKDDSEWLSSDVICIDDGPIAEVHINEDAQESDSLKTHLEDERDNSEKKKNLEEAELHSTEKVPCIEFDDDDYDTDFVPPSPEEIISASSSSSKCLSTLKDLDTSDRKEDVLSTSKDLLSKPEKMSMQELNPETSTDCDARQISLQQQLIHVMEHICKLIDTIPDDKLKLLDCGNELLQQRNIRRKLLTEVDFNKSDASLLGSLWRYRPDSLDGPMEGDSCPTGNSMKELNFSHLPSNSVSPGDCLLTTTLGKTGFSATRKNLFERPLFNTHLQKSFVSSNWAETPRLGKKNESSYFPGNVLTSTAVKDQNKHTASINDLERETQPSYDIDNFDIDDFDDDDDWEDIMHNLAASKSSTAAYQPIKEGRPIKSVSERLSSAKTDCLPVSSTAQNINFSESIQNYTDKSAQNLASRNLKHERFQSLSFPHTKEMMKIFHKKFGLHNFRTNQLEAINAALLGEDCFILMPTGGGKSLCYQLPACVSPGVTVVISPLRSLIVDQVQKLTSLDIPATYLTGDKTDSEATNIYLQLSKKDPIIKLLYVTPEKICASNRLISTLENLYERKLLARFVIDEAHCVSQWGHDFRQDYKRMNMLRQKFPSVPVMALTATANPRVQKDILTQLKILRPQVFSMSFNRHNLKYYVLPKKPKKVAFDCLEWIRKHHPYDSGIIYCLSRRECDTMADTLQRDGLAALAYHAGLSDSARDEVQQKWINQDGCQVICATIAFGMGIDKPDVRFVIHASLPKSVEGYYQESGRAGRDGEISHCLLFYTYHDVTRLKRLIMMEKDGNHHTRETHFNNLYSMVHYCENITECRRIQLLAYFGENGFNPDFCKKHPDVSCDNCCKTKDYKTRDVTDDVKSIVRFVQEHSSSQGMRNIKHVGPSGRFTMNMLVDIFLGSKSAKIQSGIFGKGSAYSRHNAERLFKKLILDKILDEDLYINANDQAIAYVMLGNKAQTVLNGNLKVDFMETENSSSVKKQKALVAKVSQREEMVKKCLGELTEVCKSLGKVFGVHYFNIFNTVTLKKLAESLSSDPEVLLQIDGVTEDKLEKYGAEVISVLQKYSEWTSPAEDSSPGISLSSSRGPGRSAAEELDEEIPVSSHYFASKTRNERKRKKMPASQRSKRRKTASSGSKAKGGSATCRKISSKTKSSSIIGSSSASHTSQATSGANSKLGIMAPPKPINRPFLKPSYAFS
Method in brief: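 50 nM BLM preincubated 15 min at room temperature with compound in pH 8.0 Tris buffer containing 2.5 ug/ml poly(dI-dC); started with 200 nM TAMRA/BHQ-2 forked duplex and 2 mM ATP (final). Unwinding read as TAMRA fluorescence increase, two reads 2 h apart.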

[9] = molecular target: Endonuclease 4 (Escherichia coli (strain K12)) (UniProt P0A6C1); assay: Counterscreen for APE1 Inhibitors: qHTS Assay for Inhibitors of Endonuclease IV (AID 2565)
Method in brief: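 Cleavage of a quenched abasic-site DNA duplex (50 nM, 5'-TAMRA, 3'-BHQ-2) by 2 nM enzyme is followed as fluorescence increase. Compounds are preincubated with enzyme 15 min at room temperature before substrate addition.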

Measured: Potency

CCCN(CCC)C1Cc2cc(OC)c(OC)cc2C1
not listed: [7] | [8] | [9]
inactive: all other assays above

CC(N)Cc1c[nH]c2ccc(O)cc12 (stereo not given)
not listed: [7] | [8] | [9]
inactive: all other assays above

NC(CCCCCP(=O)(O)O)C(=O)O (stereo not given)
not listed: [7] | [8] | [9]
inactive: all other assays above

CC12NC(Cc3ccccc31)c1ccccc12 (stereo not given)
active: [2] 7.94 µM | [3] 4.47 µM
not listed: [8] | [9]
inactive: all other assays above

C[N+]1(C)C2CCC1CC(OC(=O)c1c[nH]c3ccccc13)C2 (stereo not given)
active: [1] 12.6 µM | [2] 12.6 µM | [3] 7.94 µM | [4] 14.1 µM

C[C@]12Cc3cn4c(nc3C=C1CCC1C2CC[C@@]2(C)[C@H]1CC[C@@]2(O)C#N)nc1ccccc14 (stereo not given in full)
active: [1] 5.01 µM | [2] 3.55 µM | [3] 2.82 µM | [4] 5.62 µM
inactive: [6] | [7]

CC(N)[C@H](O)c1ccc(O)c(O)c1 (stereo not given in full)
not listed: [3] | [8] | [9]
inactive: all other assays above

Clc1ccc(N2CC3CCC(C2)N3)nn1
not listed: [3] | [9]
inactive: all other assays above

CCCN(CCC)[C@H]1CCc2c(F)ccc(O)c2C1
active: [1] 2.24 µM | [2] 1.26 µM | [3] 0.447 µM | [4] 1.41 µM
inactive: [6] | [7] | [8]

c1ccc2c(N3CCNCC3)cccc2c1
active: [1] 10 µM | [2] 11.2 µM | [3] 7.94 µM
inactive: [6] | [8]

O=S1(=O)N(CCN2CC=C(c3c[nH]c4cc(F)ccc34)CC2)c2cccc3c2N1CCC3
inactive: [6] | [7] | [8]
active: [1] 1.26 µM | [2] 2 µM | [3] 1 µM | [4] 1.26 µM

Ic1ccccc1CNC1C2CCN(CC2)C1C(c1ccccc1)c1ccccc1 (stereo not given)
active: [1] 11.2 µM | [2] 3.16 µM | [3] 1.41 µM | [4] 11.2 µM
inactive: [7] | [8]

CCCN(CCC)[C@@H]1CCc2cccc(O)c2C1
inactive: [6] | [8]
active: [1] 10 µM | [2] 8.91 µM | [3] 2.51 µM | [4] 10 µM

CC1(C(=O)O)C2CCC(O2)C1(C)C(=O)O (stereo not given)
inactive: [6] | [7]
active: [1] 1.58 µM | [2] 5.01 µM | [3] 1.12 µM | [4] 2.24 µM

COc1ccc2[nH]cc(CCN)c2c1
not listed: [5] | [8] | [9]
inactive: all other assays above

NCC(CP(=O)(O)O)c1ccc(Cl)cc1 (stereo not given)
not listed: [5] | [7] | [9]
inactive: all other assays above

CN1CC[C@@]2(C)c3cc(O)ccc3N(C)C12 (stereo not given in full)
active: [1] 14.1 µM | [2] 12.6 µM | [3] 12.6 µM | [4] 8.91 µM
inactive: [6] | [7]

C[Se]C[C@H](N)C(=O)O
not listed: [5] | [8] | [9]
inactive: all other assays above

NCCc1ccc(S(=O)(=O)F)cc1
not listed: [3] | [9]
inactive: all other assays above

O=[N+]([O-])c1cc(O)c(O)c([N+](=O)[O-])c1
not listed: [5] | [9]
inactive: all other assays above

Oc1ccc2c3c1O[C@H]1c4oc5ccccc5c4C[C@@]4(O)C(C2)N(CC2CC2)CCC314 (stereo not given in full)
inactive: [6] | [7] | [8]
active: [1] 12.6 µM | [2] 10 µM | [3] 3.16 µM | [4] 11.2 µM

c1ccc2c(c1)[I+]c1ccccc1-2
active: [1] 0.141 µM | [2] 1 µM | [3] 0.1 µM | [4] 0.0562 µM
not listed: [5]
inactive: all other assays above

COc1ccc2c(c1)/C(=C/c1cnc[nH]1)C(=O)N2
active: [1] 14.1 µM | [2] 12.6 µM | [3] 7.08 µM | [4] 12.6 µM
inactive: [7] | [8]

Oc1ccc2c3c1O[C@H]1c4[nH]c5ccccc5c4C[C@@]4(O)C(C2)N(CC2CC2)CCC314 (stereo not given in full)
inactive: [6] | [8]
active: [1] 12.6 µM | [2] 8.91 µM | [3] 6.31 µM
